In the OligoGym collection:

target: GPAA1; assay: pooled miR-30 sensor sort-seq; sequence = guide strand; conditions: shRNA
Also: reference of the scale not given here.

Sequence | sensor-assay potency score (higher = more potent)
TGAGCTTGCGGAACATGCCCTC | -0.336
TTCCGGGAGAAACTCTGCGTGT | -1.01
TATAGCGCTCGTGGGTCTCATC | -1.61
TAGCGCTGCCAGGAAGAGCTGC | -1.02
TTGAGCTTGCGGAACATGCCCT | -0.132
TTCTCCGACATGTAAGTGCGCT | -0.864
TTGAGGCGCAGCACTAGGCGGG | -0.543

target: GPATCH3; assay: as above; conditions: shRNA

Sequence | sensor-assay potency score (higher = more potent)
TTGAGCTCAATCTCCTCCTCAA | 0.169
TTCCGTGACGTCGCACACCCAA | -0.81
TCTGTCATAGTACACACTCATG | -1.69
TGTACACACAAGCTCTTCCTGC | -0.536
TAAAATAGCTCCGTAAATGGGC | -0.362
TTAGAGACCAAAGACAAGCGGT | 0.0667
TTAGGGCAGAGTTAGGAGCGGC | -0.764
TAAAACACCAGGCCAGAGCCAC | -0.98
TATTTCTTCACCCTCTGCTGTA | -0.595
TAAGCCTCTGAGCTTGAGCCAA | -0.945

target: GPBAR1; assay: as above; conditions: shRNA

Sequence | sensor-assay potency score (higher = more potent)
TGCTTTGGCTGCTTGGGTGGTA | -0.379
TGTGTAGCGCTGATCGCCCAGC | -1.16
TTGGGTGGTAGGCAATGCTGGG | -0.797
TGGTAGGCAATGCTGGGGCCGG | -1.84
TAGCGCTGATCGCCCAGCCCCA | -1.62
TGGGTGGTAGGCAATGCTGGGG | -1.2
TGCACTGGCACTTCCTAGGGAG | -0.377
TTCCACAGCCCTGGCAATGTGG | -1.2
CTGTGTAGCGCTGATCGCCCAG | -1.64
ACTGCTTTGGCTGCTTGGGTGG | -1.37
ATGTGGGCAATGCCAGACCCGT | -2.11
AGGAGGGACAACAGTGTCCCAG | -1.92

target: GPIHBP1; assay: as above; conditions: shRNA

Sequence | sensor-assay potency score (higher = more potent)
TTCTGCGTCAGGTTGCAGCGCT | -0.795
ATGAGGGTTGTGCAGGTCTGGC | -1.69
TTCAACCTCATCCTCATCTTCC | -0.334
ATGTGAGCAGTTCTGCGTCAGG | -1.72
TTGTGCAGGTCTGGCCATGTGA | -0.97
TCATCTTCCTCGTCGTAGTCAT | -0.418
TTCCTCTTCCTCCTGCTGTGTC | -0.491
TTGCACAGGCTGGACTGGCAGC | -1.25
ATCCTCATCTTCCTCGTCGTAG | -0.474
TGTTGGTCTCCTCCTCTTCAAC | -1.59
TCGTCGTAGTCATCTGGCCCGT | -1.29
